Results published in PubChem BioAssay.
Active and inactive are the calls of the source.

Key:
[1] = E. coli DRC41 culture turbidity changes, primary screen, E. coli filamentation inducer project, strain DRC41, OD650, 48 h (AID 1152);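 further: E. coli MC1000 strain DRC41 lacking acrAB efflux pump and sulA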; details: E. coli DRC41 (acrAB sulA), higher = more signal, called active from +8 up or from −8 down
[2] = small-molecule binders of probe aLefty1, primary screen, biochemical, small-molecule microarray, 635/667 nm fluorescence (AID 1153); details: higher = more signal;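 further: score merges spot fluorescence with signal-to-noise ratio from the scanned slide images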
[3] = PSAC antagonists in infected red cells, primary screen, cell-based, P. falciparum Indochina, OD700, 1 h (AID 1154); details: P. falciparum Indochina infected RBC osmotic lysis, higher = more signal, called active from +8 up or from −8 down
[4] = PSAC antagonists in infected red cells, primary screen, cell-based, P. falciparum Indochina, OD700, 2 h (AID 1155);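 further: lysis reports solute entry through the parasite surface anion channel PSAC; channel blockers reduce lysis of infected cells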; details: P. falciparum Indochina infected erythrocytes, osmotic lysis OD700; higher = more signal, called active from +8 up or from −8 down
[5] = osmotic lysis modulators in infected erythrocytes, primary screen, PSAC antagonist project, cell-based, P. falciparum Indochina, OD700, 3 h (AID 1156); details: higher = more signal, called active from +8 up or from −8 down
[6] = PSAC antagonists in infected red cells, primary screen, cell-based, P. falciparum Indochina, OD700, 18 h (AID 1157); details: P. falciparum Indochina infected erythrocytes, osmotic lysis OD700, 18 h; higher = more signal, called active from +8 up or from −8 down
[7] = modulators of S6 phosphorylation in cells, primary screen, cell-based, A549, cytoblot, luminescence, serum-stimulated (AID 1158); details: A549 phospho-S6 cytoblot, 5 h, higher = more signal;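 further: serum-stimulated A549 lung adenocarcinoma cells; signal is phosphorylated S6 detected by cytoblot immunostaining with HRP secondary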
[8] = target: NADPH oxidase 2 (Homo sapiens) (UniProt P04839); assay: NOX2-dependent H2O2 signal modulators, primary screen, NOX inhibitor project, cell-based, HEK293-NOX2, PMA-stimulated, Amplex Red fluorescence (AID 1159); details: 45 min, higher = more signal, called active from +8 up or from −8 down; further: test concentration not given here
[9] = target: NADPH oxidase 4 (Homo sapiens) (UniProt Q9NPH5); assay: NOX4-dependent H2O2 signal modulators, primary screen, NOX inhibitor project, cell-based, HEK293-NOX4, tetracycline-induced, Amplex Red fluorescence (AID 1160); details: 45 min, higher = more signal, called active from +8 up or from −8 down
[10] = target: NADPH oxidase 5 (Homo sapiens) (UniProt Q96PH1); assay: NOX5-dependent H2O2 signal modulators, primary screen, NOX inhibitor project, cell-based, HEK293-NOX5, Amplex Red fluorescence (AID 1161); details: HEK293-NOX5, ionomycin, 45 min, higher = more signal
[11] = A549 cell viability effects, profiling panel, calcein-AM fluorescence, 48 h, basal (AID 1162); details: higher = more signal; further: test concentration not given here
[12] = adipocyte viability effects, profiling panel, cell-based, 3T3-L1 adipocytes, calcein-AM fluorescence, 48 h, basal (AID 1163); details: 3T3-L1 adipocytes viability, higher = more signal; further: test concentration not given here
[13] = HepG2 cell viability effects, profiling panel, calcein-AM fluorescence, 48 h, basal (AID 1164); details: higher = more signal; further: test concentration not given here
[14] = MM1S cell viability effects, profiling panel, calcein-AM fluorescence, 48 h, basal (AID 1165); details: higher = more signal;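 further: viability of MM1S multiple myeloma cells under basal unstimulated conditions; test concentration not given here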
[15] = basal RPMI8226 viability, no added stimulus, profiling panel, cell-based, calcein-AM fluorescence, 48 h, PK04 Diversity Set (AID 1166); details: RPMI8226 myeloma viability, higher = more signal;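 further: cells grown under basal conditions without added stimulus; test concentration not given here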
[16] = basal HepG2 mitochondrial membrane potential changes, profiling panel, cell-based, JC-1 fluorescence, 24 h, 100 nL compound (AID 1167); details: higher = more signal; further: test concentration not given here
[17] = basal 3T3-L1 adipocyte mitochondrial potential changes, profiling panel, cell-based, JC-1 fluorescence, 3T3-L1 adipocytes, 24 h, 100 nL compound (AID 1168); details: JC-1 mitochondrial fluorescence, higher = more signal, called active from +8 up or from −8 down; further: test concentration not given here
[18] = basal RPMI8226 mitochondrial membrane potential changes, profiling panel, cell-based, JC-1 fluorescence, 24 h, 100 nL compound (AID 1169); details: RPMI8226 myeloma, JC-1 mitochondrial potential fluorescence, higher = more signal; further: test concentration not given here
[19] = basal MM1S mitochondrial membrane potential changes, profiling panel, cell-based, JC-1 fluorescence, 24 h, 100 nL compound (AID 1170); details: higher = more signal; further: test concentration not given here
[20] = A549 lung cancer cell viability effects, profiling panel, resazurin fluorescence, 24 h, PK04 Diversity Set (AID 1171); details: higher = more signal, called active from +8 up or from −8 down; further: test concentration not given here

NADPH oxidase 5 (Homo sapiens), sequence (Q96PH1 whole entry, looked up): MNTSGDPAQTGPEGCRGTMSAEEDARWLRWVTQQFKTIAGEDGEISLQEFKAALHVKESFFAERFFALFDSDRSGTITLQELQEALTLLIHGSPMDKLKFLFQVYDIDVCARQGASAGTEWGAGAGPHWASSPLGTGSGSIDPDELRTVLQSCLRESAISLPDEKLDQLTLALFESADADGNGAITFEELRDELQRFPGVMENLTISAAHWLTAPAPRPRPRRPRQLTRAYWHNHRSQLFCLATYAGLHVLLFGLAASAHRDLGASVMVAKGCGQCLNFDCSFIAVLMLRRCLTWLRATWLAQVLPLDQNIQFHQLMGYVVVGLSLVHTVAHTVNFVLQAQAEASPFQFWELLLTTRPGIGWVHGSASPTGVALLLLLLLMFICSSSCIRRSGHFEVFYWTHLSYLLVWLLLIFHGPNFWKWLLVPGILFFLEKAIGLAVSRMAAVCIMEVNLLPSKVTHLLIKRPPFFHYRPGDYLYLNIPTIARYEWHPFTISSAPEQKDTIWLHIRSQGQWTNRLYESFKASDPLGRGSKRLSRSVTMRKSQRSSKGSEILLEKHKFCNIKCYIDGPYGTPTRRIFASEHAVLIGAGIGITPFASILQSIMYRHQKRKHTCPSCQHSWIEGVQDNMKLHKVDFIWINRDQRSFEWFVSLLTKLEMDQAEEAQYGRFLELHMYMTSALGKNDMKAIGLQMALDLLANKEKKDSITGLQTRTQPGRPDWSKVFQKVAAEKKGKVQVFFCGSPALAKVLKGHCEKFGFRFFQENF
NADPH oxidase 2 (Homo sapiens), sequence (P04839 whole entry, looked up): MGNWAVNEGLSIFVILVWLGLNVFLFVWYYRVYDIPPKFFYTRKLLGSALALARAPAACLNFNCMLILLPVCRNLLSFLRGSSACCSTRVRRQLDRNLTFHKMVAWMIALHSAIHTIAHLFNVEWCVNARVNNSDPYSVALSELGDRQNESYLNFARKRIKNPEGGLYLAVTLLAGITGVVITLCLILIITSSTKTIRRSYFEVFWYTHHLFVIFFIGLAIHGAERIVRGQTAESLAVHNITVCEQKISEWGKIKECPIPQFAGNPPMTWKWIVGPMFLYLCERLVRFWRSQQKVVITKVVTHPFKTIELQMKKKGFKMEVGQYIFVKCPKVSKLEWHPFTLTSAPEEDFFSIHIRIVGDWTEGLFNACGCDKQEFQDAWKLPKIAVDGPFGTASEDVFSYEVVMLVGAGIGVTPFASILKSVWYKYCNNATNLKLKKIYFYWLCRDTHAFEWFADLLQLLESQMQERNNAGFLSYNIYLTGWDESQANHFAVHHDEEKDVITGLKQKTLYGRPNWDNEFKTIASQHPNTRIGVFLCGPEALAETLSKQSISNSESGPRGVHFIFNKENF
NADPH oxidase 4 (Homo sapiens), sequence (Q9NPH5 whole entry, looked up): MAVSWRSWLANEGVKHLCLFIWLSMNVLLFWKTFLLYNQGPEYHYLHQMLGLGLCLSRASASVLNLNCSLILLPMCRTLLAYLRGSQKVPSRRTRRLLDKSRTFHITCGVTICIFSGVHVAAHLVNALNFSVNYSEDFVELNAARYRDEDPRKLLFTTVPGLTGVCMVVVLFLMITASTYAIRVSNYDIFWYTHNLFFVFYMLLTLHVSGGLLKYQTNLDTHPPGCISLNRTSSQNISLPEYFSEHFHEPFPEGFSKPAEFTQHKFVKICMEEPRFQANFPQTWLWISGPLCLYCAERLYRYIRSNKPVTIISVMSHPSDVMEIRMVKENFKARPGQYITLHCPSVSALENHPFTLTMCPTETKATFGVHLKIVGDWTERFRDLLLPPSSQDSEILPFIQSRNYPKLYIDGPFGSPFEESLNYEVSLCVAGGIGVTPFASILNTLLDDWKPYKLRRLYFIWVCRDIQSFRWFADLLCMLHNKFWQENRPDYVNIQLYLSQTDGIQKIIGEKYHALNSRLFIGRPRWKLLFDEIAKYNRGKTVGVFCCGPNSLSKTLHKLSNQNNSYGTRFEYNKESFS

For O=C1OCCC=C[C@H]2OC34C=CCN(c5ccc(Cl)cc5)C(=O)[C@H]3N(CCO)C(=O)[C@@H]4C12 (stereo not given in full), the z-score [1] was -0.232 (inactive), the composite z-score [2] was -0.0501 and the z-score [3] was 0.773 (inactive). For the same molecule, the z-score [4] was 0.183 (inactive), the z-score [5] was 0.766 (inactive) and the z-score [6] was 0.355 (inactive). For the same molecule, the z-score [7] was -0.509, the z-score [8] was 1.69 (inactive) and the z-score [9] was -0.0621 (inactive). It also gave a z-score [10] of 1.48, a z-score [11] of -0.384 and a z-score [12] of 0.0844. The z-score [13] was 0.0509, the z-score [14] was 0.739 and the z-score [15] was -0.165. The z-score [16] was -0.28, the z-score [17] was 0.296 (inactive) and the z-score [18] was 0.0137. For the same molecule, the z-score [19] was 1.29 and the z-score [20] was 0.519 (inactive).
With C=C(C(=O)CC[C@@H](OC(C)=O)c1cccc(OCCO)c1)C(C)C the z-score [1] was -0.369 (inactive), the composite z-score [2] was 0.11 and the z-score [3] was 3.09 (inactive). For the same molecule, the z-score [4] was -0.0769 (inactive), the z-score [5] was 1.38 (inactive) and the z-score [6] was 0.0127 (inactive). For the same molecule, the z-score [7] was -0.78, the z-score [8] was 0.825 (inactive) and the z-score [9] was -1.12 (inactive). The z-score [10] was -1.05, the z-score [11] was -0.351 and the z-score [12] was 0.0938. It also gave a z-score [13] of -0.351, a z-score [14] of -1.54 and a z-score [15] of -0.0608. For the same molecule, the z-score [16] was -1.55, the z-score [17] was 0.216 (inactive) and the z-score [18] was 0.592. The z-score [19] was 0.484 and the z-score [20] was -0.326 (inactive).
For C=CCC(OC(C)=O)[C@@H]1[C@@H](N(Cc2ccc(-c3cccc(C(F)(F)F)c3)o2)C(=O)Cc2ccc(F)cc2)c2cc(OCCCO)ccc2N1C(=O)c1ccc2ccccc2c1 (stereo not given in full), the z-score [1] was -0.353 (inactive), the composite z-score [2] was 0.0732 and the z-score [3] was 0.05 (inactive). The z-score [4] was -0.213 (inactive), the z-score [5] was 0.337 (inactive) and the z-score [6] was 0.161 (inactive). For the same molecule, the z-score [7] was 0.531, the z-score [8] was -2.05 (inactive) and the z-score [9] was 0.631 (inactive). The z-score [10] was 0.0399, the z-score [11] was -0.292 and the z-score [12] was 0.499. It also gave a z-score [13] of 0.966, a z-score [14] of 0.353 and a z-score [15] of 0.366. The z-score [16] was 2.03, the z-score [17] was 0.294 (inactive) and the z-score [18] was -0.793. For the same molecule, the z-score [19] was 0.251 and the z-score [20] was 0.116 (inactive).
For O=C(NCC(F)(F)F)[C@@H]1c2ccccc2C(=O)N(CC23CC4CC(CC(C4)C2)C3)[C@H]1c1ccc(CO)cc1, the z-score [1] was 1.17 (inactive), the composite z-score [2] was 0.0585 and the z-score [3] was 0.75 (inactive). For the same molecule, the z-score [4] was -0.399 (inactive), the z-score [5] was -0.2 (inactive) and the z-score [6] was -0.264 (inactive). For the same molecule, the z-score [7] was 3.83, the z-score [8] was 0.49 (inactive) and the z-score [9] was -0.0154 (inactive). For the same molecule, the z-score [10] was 0.19, the z-score [11] was 1.5 and the z-score [12] was 1.27. It also gave a z-score [13] of 2.14, a z-score [14] of -0.347 and a z-score [15] of 0.777. The z-score [16] was 1.08, the z-score [17] was -0.154 (inactive) and the z-score [18] was 0.417. For the same molecule, the z-score [19] was -0.457 and the z-score [20] was 0.637 (inactive).
With O=C1N(CCS(=O)(=O)c2ccccc2)c2ccccc2[C@@H]2OC(c3ccc(OCCCO)cc3)=N[C@]12CCS(=O)(=O)c1ccccc1 the z-score [1] was -0.927 (inactive), the composite z-score [2] was 0.677 and the z-score [3] was 28.2 (active). For the same molecule, the z-score [4] was 23.7 (active), the z-score [5] was 1.18 (inactive) and the z-score [6] was 3.96 (inactive). The z-score [7] was -0.47, the z-score [8] was 0.678 (inactive) and the z-score [9] was 2.42 (inactive). For the same molecule, the z-score [10] was 2.43, the z-score [11] was 0.762 and the z-score [12] was 0.675. For the same molecule, the z-score [13] was -0.136, the z-score [14] was -1.68 and the z-score [15] was -0.104. The z-score [16] was -1.04, the z-score [17] was 1.48 (inactive) and the z-score [18] was -0.845. For the same molecule, the z-score [19] was -0.774 and the z-score [20] was 0.967 (inactive).
For CCOC(=O)C[C@H]1[C@H](OC(=O)c2ccc(-c3ccccc3)cc2)[C@@H](NC(=O)CC(C)C)c2cc(OCCCO)ccc2N1C(=O)Cc1ccc(OC)cc1, the z-score [1] was -0.931 (inactive), the composite z-score [2] was -0.323 and the z-score [3] was 3.94 (inactive). For the same molecule, the z-score [4] was 0.786 (inactive), the z-score [5] was -0.348 (inactive) and the z-score [6] was 0.261 (inactive). The z-score [7] was -0.0775, the z-score [8] was -0.521 (inactive) and the z-score [9] was 1.12 (inactive). The z-score [10] was 2.11, the z-score [11] was -0.39 and the z-score [12] was 0.22. The z-score [13] was -0.114, the z-score [14] was -1.7 and the z-score [15] was -0.194. For the same molecule, the z-score [16] was 0.593, the z-score [17] was -1.43 (inactive) and the z-score [18] was 0.908. For the same molecule, the z-score [19] was 0.185 and the z-score [20] was 0.207 (inactive).
In the case of COc1ccc(NN2C(C(O)c3ccc(OC)cc3)C=CC3C(=O)N(C4CCCCC4)C(=O)C32)cc1 (stereo not given), the z-score [1] is reported as -0.625 (inactive), the composite z-score [2] is reported as 0.0768 and the z-score [3] is reported as 9.1 (active). The z-score [4] was 1.69 (inactive), the z-score [5] was 0.722 (inactive) and the z-score [6] was 0.63 (inactive). The z-score [7] was -0.613, the z-score [8] was -1.34 (inactive) and the z-score [9] was -1.1 (inactive). The z-score [10] was -2.54, the z-score [11] was -0.285 and the z-score [12] was -1.29. It also gave a z-score [13] of 1.24, a z-score [14] of 0.764 and a z-score [15] of -0.512. The z-score [16] was -0.126, the z-score [17] was 0.0238 (inactive) and the z-score [18] was 0.417. The z-score [19] was -1.44 and the z-score [20] was 0.965 (inactive).
For CC(C)N1CC=CC23O[C@@H]4C=CCCOC(=O)C4[C@H]2C(=O)N(CCCCCO)[C@@H]3C1=O (stereo not given in full), the z-score [1] was 0.952 (inactive), the composite z-score [2] was -0.0186 and the z-score [3] was 1.42 (inactive). For the same molecule, the z-score [4] was 0.261 (inactive), the z-score [5] was 2.21 (inactive) and the z-score [6] was 0.455 (inactive). For the same molecule, the z-score [7] was 1.35, the z-score [8] was 1.42 (inactive) and the z-score [9] was 0.356 (inactive). For the same molecule, the z-score [10] was 1.48, the z-score [11] was -0.211 and the z-score [12] was -0.288. The z-score [13] was 1.28, the z-score [14] was 1.57 and the z-score [15] was 1.7. The z-score [16] was 0.77, the z-score [17] was 1.19 (inactive) and the z-score [18] was 0.0326. The z-score [19] was -1.08 and the z-score [20] was 0.846 (inactive).
With C#CCN=C(N)N the z-score [1] was 0.0764 (inactive), the composite z-score [2] was -0.214 and the z-score [3] was 0.269 (inactive). The z-score [4] was 0.347 (inactive), the z-score [5] was -0.765 (inactive) and the z-score [6] was -0.0065 (inactive). The z-score [7] was -0.871, the z-score [8] was 0.059 (inactive) and the z-score [9] was 0.217 (inactive). For the same molecule, the z-score [10] was -0.0927, the z-score [11] was -0.268 and the z-score [12] was -0.677. The z-score [13] was 0.527, the z-score [14] was 0.67 and the z-score [15] was 0.381. For the same molecule, the z-score [16] was -0.794, the z-score [17] was 0.268 (inactive) and the z-score [18] was -0.574. For the same molecule, the z-score [19] was -0.922 and the z-score [20] was 0.0116 (inactive).
